{
  "source": "PubChem BioAssay AID1347431",
  "about": "(National Center for Advancing Translational Sciences (NCATS), 2020)",
  "note": "Fewer than 10 of roughly 1,200 compounds were called active. A selection follows. A number with no mark means an inactive call. Calls follow the shape of the dose curve; as a rule, active = well fitted curve in the direction sought with a large enough effect; inconclusive = small, poorly fitted or top-dose-only effect, or another doubt; inactive = no such curve, though single readings can be large or run the other way.",
  "data": [
    {"assay": "Confirmatory qHTS assay for inhibitors of Activation Induced Cytidine Deaminase (AID): UDG signals; also: 0% is about no effect", "settings": "UDG coupled enzyme activity counter-screen; series mostly up to 115 µM; activity change, negative = inhibition: at the top concentration", "excerpt": "Assay Provider (PI) Patricia Gearhart Ph.D.\nNational Institute on Aging\nNational Institute of Health (NIH), Bethesda, MD\nAssay Provider (PI) Rahul Kohli Ph.D.\nPerelman School of Medicine\nUniversity of Pennsylvania, Philadelphia, PA\nActivation-Induced Deaminase (AID) is a cytosine deaminase which converts cytosine into uracil within stretches of ssDNA. The presence of uracil in DNA initiates a cascade of mutagenic DNA repair to introduce point mutations and DNA double strand breaks. Specific targeting of AID to the immunoglobulin heavy chain loci (Igh) promotes mutagenesis in the antibody variable region for somatic hypermutation (SHM) or switch regions leading to class switch recombination (CSR). However, AID also plays a role in accumulating unnecessary mutations across the genome. Mis-targeting of AID results in the initiation of tumor development and leads to greater drug resistance among cancer cells when continually expressed. To identify an AID inhibitor, a small molecule library will be screened in collaboration with NCATS core facility at NIH. To confirm biological function, inhibitors will be examined in an in vitro murine B-cell activation assay and subsequent secondary validation screens. Top molecules will be further screened to identify inhibitory efficacy against a wild type primary splenocytes assay. Using these approaches, we hope to identify a small molecule with great efficacy and low toxicity for use as a molecular probe to further characterize AID's intricacies, or even as a therapeutic.\nA FRET based analysis of cytosine deamination, was developed to identify potential inhibitors of AID catalytic activity. This screen has two signal output, Read 1 evaluates the AID inhibition response. The second readout (Read 2) evaluates UDG response and is uses as a counterscreen to exclude false positive inhibitors. Inhibition in AID and inactivity in the UDG signal is the desired outcome for this assay.\nSEQUENCE No. (e.g., 1, 2, 3, etc.); […] (e.g., Cells, Incubation, Reagent, etc.); VALUE; DESCRIPTION\n1a; Reagent; 3 uL; [4/3x] 1 uM AID/2.67 U/mL UDG\n1b; Reagent; 3 uL; 2 U/mL UDG\n1c; Reagent; 3 uL; 1 uM AID\n2a; Compound; 46 nL; Follow-up plates (0.64 uM - 10 mM)\n2b; Control; 46 nL; ATA ([…] - 10 mM)\n3; Time; 10 min; incubation at room temperature\n5; Time; 4 hr; incubation at room temperature\n6; Reagent; 4 uL; [2x] 250 mM NaOH\n7; Time; 15 sec; centrifuge at 1000 rpm\n8; Time; 30 min; incubation at room temperature\n9a; Detection; fluorescence (Read 1: AID); EnVision (PerkinElmer) plate reader, 540 excitation and 590 emission filters\n9b; Detection; fluorescence (Read 2: UDG); EnVision (PerkinElmer) plate reader, 560 excitation and 665 emission filters\nNOTES (numbers refer to sequence above)\n1a; Reagents were dispensed in a medium-binding black solid-bottom Greiner plates (789176F) using a BioRptr liquid dispenser. Dispense 3 uL of [4/3x] 1 uM AID (provided by Kohli lab) and [4/3x] 2 U/mL UDG (NEB M0280L) into columns 1, 2, 5 to 48.\n1b; Dispense 3 uL of [4/3x] 2 U/mL UDG into column 3.\n1c; Dispense 3 uL of [4/3x] 1 uM AID into column 4.\n2a; Compound (7-points [uM]: 0.64; 3.2; 16; 80; 400; 2,000; 10,000; […]) double pin-transferred (Dip Factor = 2) using the Kalypsys (Wako USA) pintool equipped with a 1536 pinhead for a final concentration range of 7.32 nM - 114 uM.\n2b; 10 mM Aurintricarboxylic Acid (Sigma A1895) (ATA, 8-point, n = 2, 1:2.5 dilution in column 2) double pin-transferred (Dip Factor = 2) using the Kalypsys (Wako USA) pintool equipped with a 1536 pinhead for a [final] range of 186 nM - 114 uM.\n3; Room temperature incubation.\n4; Dispense 1 uL of substrate mixture from the Kohli lab [4x] […] DJC20 and [4x] 250 nM DJC23 into columns 1 to 48 .\n5; Room temperature incubation.\n6; Dispense 4 uL of substrate mixture [2x] 250 mM NaOH into columns 1 to 48.\n7; Centrifugation step to remove bubbles.\n8; Room temperature incubation\n9a; Fluorescence signal (column label AID) was read using the EnVision plate reader. […]", "units": {"activity change, negative = inhibition": "%"}, "values": [
      {"smiles": "CCN1CCN(c2cc(C)c3cc(NC(=O)/C=C/c4cccc(Cl)c4)ccc3n2)CC1", "activity change, negative = inhibition": 2.14},
      {"smiles": "CCOc1ccc(Nc2sc(C(=O)c3ccc(F)cc3)c(N)c2S(=O)(=O)c2ccc(C)cc2)cc1", "activity change, negative = inhibition": -3.57},
      {"smiles": "CCc1ccccc1N(C)C(=O)c1sc2nc3n(c(=O)c2c1C)CCCCC3", "activity change, negative = inhibition": 1.65},
      {"smiles": "COc1ccc(CNC(=O)c2cnn3c(C)c(Cc4c(F)cccc4Cl)c(C)nc23)cc1", "activity change, negative = inhibition": -1.61},
      {"smiles": "COc1ccc(C(=O)c2cn(Cc3ccccc3F)c3ccc(F)cc3c2=O)cc1", "activity change, negative = inhibition": -4.88},
      {"smiles": "CCCCCCSc1nc(N)c2c3c(sc2n1)CCCC3C", "note": "(stereo not given)", "activity change, negative = inhibition": -13.7},
      {"smiles": "Cc1nc2c(C(=O)NCCc3ccc(Cl)cc3)cnn2c(C)c1Cc1ccc(F)cc1", "activity change, negative = inhibition": -12.3},
      {"smiles": "Cc1cccc(N2C(=O)N(CC(=O)C(C)(C)C)c3ccccc3S2(=O)=O)c1C", "activity change, negative = inhibition": 2.18},
      {"smiles": "COc1ccccc1OCCn1c(C(C)Oc2ccccc2)nc2ccccc21", "note": "(stereo not given)", "activity change, negative = inhibition": -7.15},
      {"smiles": "CCOc1ccccc1NC(=O)CN1C(=O)CC(c2ccc(OC)c(OC)c2)Sc2ccccc21", "note": "(stereo not given)", "activity change, negative = inhibition": -2.93},
      {"smiles": "CCC(C(=O)N1CCN(c2cc(C)ccc2C)CC1)n1nc(C)n2c(cc3occc32)c1=O", "note": "(stereo not given)", "activity change, negative = inhibition": -15},
      {"smiles": "COc1ccc(-n2c(Cc3ccccc3)nnc2SCc2nc(-c3ccccc3C)no2)cc1", "activity change, negative = inhibition": -23.7},
      {"smiles": "COc1ccc(N2C(=O)CSC23C(=O)N(Cc2cccc(C(F)(F)F)c2)c2ccccc23)cc1", "note": "(stereo not given)", "activity change, negative = inhibition": -6.88},
      {"smiles": "Cc1nc2cc(-c3ccccc3)nn2c(C)c1CCC(=O)N1CCN(c2ccc(F)cc2)CC1", "activity change, negative = inhibition": -8.14},
      {"smiles": "COc1ccc(C)cc1N(C)C(=O)c1sc2nc3n(c(=O)c2c1C)CCCCC3", "activity change, negative = inhibition": 1.37},
      {"smiles": "Cc1oc(-c2ccccc2Cl)nc1CS(=O)CC(=O)N1CCN(c2cccc(C(F)(F)F)c2)CC1", "note": "(stereo not given)", "activity change, negative = inhibition": 1.61},
      {"smiles": "Cc1ccc2onc(CC(=O)N3CCN(c4cc(Cl)ccc4C)CC3)c2c1", "activity change, negative = inhibition": -3.38},
      {"smiles": "CCn1cc(C(=O)NCCc2ccc(OC)c(OC)c2)c(=O)c2cc(S(=O)(=O)N(C)C3CCCCC3)ccc21", "activity change, negative = inhibition": -16},
      {"smiles": "CC(C)c1ccc(NC(=O)c2ccc3c(O)c(S(=O)(=O)c4ccccc4)c(=O)[nH]c3c2)cc1", "activity change, negative = inhibition": 1.07},
      {"smiles": "CCn1cc(S(=O)(=O)c2ccc(C)cc2C)c(=O)c2cc(F)c(N3CCCC3)cc21", "activity change, negative = inhibition": 0.779},
      {"smiles": "Cc1cccc(CNC(=O)c2oc3c(c2C)-c2nn(Cc4ccccc4Cl)cc2CC3)c1", "activity change, negative = inhibition": 6.73},
      {"smiles": "COc1ccc(N2CCN(C(=O)c3cc4c(-c5ccccc5F)nn(C)c4s3)CC2)cc1", "activity change, negative = inhibition": -2.54},
      {"smiles": "CCc1cccc(-n2c(C)nc3c(cnn3-c3ccc(Cl)cc3)c2=O)c1", "activity change, negative = inhibition": 2.34},
      {"smiles": "CCOc1ccc(-c2nc(CSCC(=O)N3CCN(c4cccc(C(F)(F)F)c4)CC3)c(C)o2)cc1", "activity change, negative = inhibition": -17.8},
      {"smiles": "Cc1ccc(-n2ncc(C(=O)NCCc3ccccc3)c2C2CCN(C(=O)OC(C)(C)C)CC2)c(C)c1", "activity change, negative = inhibition": -6.03},
      {"smiles": "CCn1cc(C(=O)NCCc2ccc(OC)c(OC)c2)c(=O)c2cc(S(=O)(=O)N3CCC(C)CC3)ccc21", "activity change, negative = inhibition": -8.81},
      {"smiles": "COc1cc2nc(NC(=O)c3ccc(S(=O)(=O)N4CCc5ccccc54)cc3)sc2cc1OC", "activity change, negative = inhibition": 3.33},
      {"smiles": "Cc1ccc2oc(C(=O)NCC(c3ccc(Cl)cc3)N3CCOCC3)c(C)c2c1", "note": "(stereo not given)", "activity change, negative = inhibition": -1.52},
      {"smiles": "N=c1n(CCN2CCCCC2)c2ccccc2n1CC(O)COc1ccc(Cl)cc1Cl", "note": "(stereo not given)", "activity change, negative = inhibition": -4.14},
      {"smiles": "CCCCN(CC)CCNC(=O)c1cc2c(=O)oc3ccc(C)cc3c2s1", "activity change, negative = inhibition": 3.87},
      {"smiles": "O=C(Nc1ccc(F)cc1F)c1ccc2c(O)c(S(=O)(=O)c3ccc(Cl)cc3)c(=O)[nH]c2c1", "activity change, negative = inhibition": 6.68},
      {"smiles": "CCC(C(=O)Nc1cc(Cl)ccc1OC)n1nc(-c2ccccc2)ccc1=O", "note": "(stereo not given)", "activity change, negative = inhibition": 0.722},
      {"smiles": "CCCNC(=O)c1cnn2c(C)c(Cc3c(C)cc(C)cc3C)c(C)nc12", "activity change, negative = inhibition": -0.105},
      {"smiles": "CCc1ccc(NC(=O)CSc2nccn2-c2cccc(C)c2C)cc1", "activity change, negative = inhibition": -12.7},
      {"smiles": "Cc1c(Cl)cccc1-n1ncc(C(=O)NCc2cccs2)c1C1CCN(C(=O)OC(C)(C)C)CC1", "activity change, negative = inhibition": -10.8},
      {"smiles": "Cc1nc2ccccc2n1CCc1nc2c3ccccc3nc(SCC(=O)Nc3ccc(C(C)C)cc3)n2n1", "activity change, negative = inhibition": -1.98},
      {"smiles": "COc1ccc(NC(=O)c2c(NC(=O)c3ccc(Br)cc3)sc3c2CCCC3)cc1", "activity change, negative = inhibition": -4.81},
      {"smiles": "Cc1ccccc1Cc1c(C)nc2nc(SCC(=O)NCCc3ccc(Cl)cc3)nn2c1C", "activity change, negative = inhibition": -12.4},
      {"smiles": "COCCCNC(=O)c1oc2c(c1C)-c1nn(Cc3cccc(Cl)c3)cc1CC2", "activity change, negative = inhibition": -14.6},
      {"smiles": "Cc1cccc(-n2c3nc(=O)[nH]c(=O)c-3cc3ccc(Cl)cc32)c1C", "activity change, negative = inhibition": -6.3},
      {"smiles": "Cc1cc(N)c(-n2cc3c(c2-c2ccc(Br)cc2)c(=O)n(C)c(=O)n3C)cc1C", "activity change, negative = inhibition": -5.86},
      {"smiles": "Cc1cccc(Cn2nnc3c(=O)[nH]c(C4CCCN(C(=O)c5ccc(C(C)(C)C)cc5)C4)nc32)c1", "note": "(stereo not given)", "activity change, negative = inhibition": -5.24},
      {"smiles": "COc1ccc(CCN2CCC(CNC(=O)c3cnn(-c4cccc(Cl)c4)c3C3CCN(C(=O)OC(C)(C)C)CC3)CC2)cc1", "activity change, negative = inhibition": -5.53},
      {"smiles": "COc1cc(NC(=O)CCc2c(C)nc3c4c(C)cc(C)nc4nn3c2C)cc(OC)c1", "activity change, negative = inhibition": 3.35},
      {"smiles": "CCOC(=O)c1ccc(-c2ccc(/C=C(\\C#N)c3nc4ccc(C)cc4[nH]3)o2)cc1", "activity change, negative = inhibition": -7.54}
    ]}
  ]
}
